Source: article PMC5540273 (PLoS ONE, 2017)
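Also: KINOMEscan kinase panel screen.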

What follows are compounds tested on ACVR1. Conditions: concentration: 1 μM,replicates: in singlicate; n = 1.
`CCn1c(-c2nonc2N)nc2cncc(CNC3CCNCC3)c21.Cl` [SB-747651] was tested, and the “%Inh” value was 8%. For `Cc1ccc(C(=O)Nc2ccc(Oc3ccc4nc(NC(=O)C5CC5)cn4c3)c(F)c2)c(=O)n1-c1ccccc1`, the “%Inh” value was 0%. In the case of `Cl.c1ccc(Oc2ccc(Nc3ccnc4cc(-c5ccc(CN6CCNCC6)o5)ccc34)cc2)nc1` [GW567142], the “%Inh” value is reported as 0%. With `Nc1nccc(-c2ccc3c(N)n[nH]c3c2)n1` [GSK1034945] the “%Inh” value was 0%. For `O=C(Nc1cccc(C(F)(F)F)c1)c1cccc(Oc2ccc3nccn3n2)c1`, the “%Inh” value was 0%. With `CCNCC(Cc1ccccc1)NC(=O)c1cc(Br)c(-c2ccnc3[nH]ccc23)s1.Cl.Cl` (stereo not shown) [GSK1383280] the “%Inh” value was 0%. In the case of `Cl.Nc1n[nH]c2cc(-c3ccccn3)ccc12` [GSK2189892], the “%Inh” value is reported as 10%. With `O=C1NCCc2[nH]c(-c3ccncc3)cc21` the “%Inh” value was 14%. In the case of `CS(=O)c1ccc(-c2coc3ccc(-c4n[nH]c(=O)o4)cc23)cc1` (stereo not shown), the “%Inh” value is reported as 0%. In the case of `Cc1ccn2nc(-c3ccc(F)cc3)c(-c3ccncc3)c2c1.Cl` [GW457859], the “%Inh” value is reported as 9%. For `Cn1ccc2ncnc(Oc3ccc(NC(=O)Nc4cnn(C(C)(C)C)c4)c(Cl)c3)c21`, the “%Inh” value was 0%. With `Cn1ccc2ncnc(Oc3ccc(NC(=O)Nc4cccc(C(F)(F)F)c4)c(F)c3)c21` the “%Inh” value was 0%. `COc1cc2ncn(-c3cc(OCC4CCCCC4)c(C(N)=O)s3)c2cc1OC` [GSK204559] was tested, and the “%Inh” value was 5%. For `COC(=O)Nc1nc2cc(Oc3ccc(NC(=O)Nc4cc(C(F)(F)F)ccc4Cl)cc3)ccc2[nH]1.Cl` [GW697465], the “%Inh” value was 0%. With `N#Cc1cccc(C(=O)NC2CCN(c3ccnc(Nc4ccc(F)cc4)n3)C2)c1` (stereo not shown) [GSK1379708] the “%Inh” value was 31%. For `CN(c1cccc(CNc2nc(Nc3ccc4c(c3)CC(=O)N4)ncc2C(F)(F)F)c1)S(C)(=O)=O`, the “%Inh” value was 0%. With `CNC(=O)c1ccccc1Nc1nc(Nc2cccc(CS(C)(=O)=O)c2)ncc1C.O=CO` [GSK1520489] the “%Inh” value was 76%. In the case of `C[C@@H](Oc1cc(-n2cnc3cc(-c4cnn(C)c4)ccc32)sc1C(N)=O)c1ccccc1Cl` [GSK580432], the “%Inh” value is reported as 0%. For `COc1cc2c(Nc3ccc(NC(=O)c4ccccc4)cc3)ncnc2cc1OCCCN1CCOCC1` [GSK301329], the “%Inh” value was 0%. In the case of `CC(C)S(=O)(=O)N1CCN(Cc2ccc3c(c2)nc(NC(=O)c2ccsc2)n3C[C@H](O)c2ccccc2)CC1` [GW635815], the “%Inh” value is reported as 0%. For `CC(=O)Nc1nc2cnc(Nc3cc(NC(=O)c4cccc(CC(C)(C)C#N)c4)ccc3C)nc2s1`, the “%Inh” value was 0%. For `Cc1nnc(-c2ccc3occ(-c4ccc(S(C)=O)cc4)c3n2)o1` (stereo not shown), the “%Inh” value was 0%. `Cc1n[nH]c2cc(Nc3ccnc(Nc4cccc(CN5CCOCC5)c4)n3)ccc12` [GW682569] was tested, and the “%Inh” value was 85%. In the case of `Cl.Cl.NC[C@H](CC1CCCCC1)NC(=O)c1ccc(-c2ccnc3[nH]ccc23)s1` [GSK1581428], the “%Inh” value is reported as 5%. In the case of `COc1cccc(CNC(=O)NC2CCN(c3ccnc(Nc4cc(OC)c(OC)c(OC)c4)n3)C2)c1` (stereo not shown) [GSK1379765], the “%Inh” value is reported as 0%.
